Assay outcomes from PubChem BioAssay.
Most compounds without a hit are left out; they make up all but 2.9% or so of the library.
DRD3 antagonist: D3 dopamine receptor (human) antagonism. D3R cells, DiscoveRx beta-arrestin luminescence, antagonist mode; active compounds read low. P35462. max response, negative = inhibition, %. hit rate 2.5% among 360,000; in the data active = max response below about -50%; inconclusive = no clear call, values can overlap the other calls
Target sequence (P35462 whole entry, looked up): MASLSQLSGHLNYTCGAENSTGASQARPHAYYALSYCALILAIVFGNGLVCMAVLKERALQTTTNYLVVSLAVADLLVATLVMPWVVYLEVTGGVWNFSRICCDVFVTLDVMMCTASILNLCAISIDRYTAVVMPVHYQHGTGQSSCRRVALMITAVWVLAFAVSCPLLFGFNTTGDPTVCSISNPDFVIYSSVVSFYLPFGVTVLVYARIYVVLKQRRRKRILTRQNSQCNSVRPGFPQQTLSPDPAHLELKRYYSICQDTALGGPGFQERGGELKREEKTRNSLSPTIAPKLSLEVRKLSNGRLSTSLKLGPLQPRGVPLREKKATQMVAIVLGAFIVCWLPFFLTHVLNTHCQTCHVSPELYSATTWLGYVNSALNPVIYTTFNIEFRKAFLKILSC
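Cells plated overnight at 1500 cells/well, then exposed to library compounds with dopamine controls for 90 minutes at 37 degrees C. DiscoveRx reagent added for 30–60 minutes at room temperature; luminescence read, quantitative HTS format.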
Integrin act MD: activators of alpha7 integrin expression for muscular dystrophy. alpha7betagal myoblasts, beta-gal FDG fluorescence, 48 h. Potency, µM (titrated, usually from 38.3 µM), hits mostly activators. hit rate 0.064% among 350,000. AID 624291; active = well fitted activation curve with a large enough effect; inconclusive = small, poorly fitted or top-dose-only effect; inactive = no such curve, though single readings can be large or run the other way; also: nearly all actives have a fitted effect of over 60% in size
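alpha7betagal+/- myoblasts (passage 13, 250/well) treated 48 h at 37C with compounds at 1:260 dilution of DMSO stock. Lysed, then beta-galactosidase activity read as FDG fluorescence (ex 480/em 540) after 30 min, with pre-read for autofluorescence.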
DRD3 agonist: activates the human D3 dopamine receptor; P35462; D3R DiscoveRx beta-arrestin cells, luminescence, 90 min; max activation, %; hit rate 0.58% among 410,000; AID 652048; in the data active = max activation above about 30%
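Cells at 1500/well, incubated overnight, then treated with pinned compounds (dopamine as control) for 90 min at 37 degrees C. DiscoveRx reagent added for 30 - 60 minutes at room temperature; luminescence read.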
A number is an active result; - = inactive; ? = inconclusive; . = not tested or not shown; [ ] = dose if it differs, or a comment.

SMILES	DRD3 antagonist	Integrin act MD	DRD3 agonist
CCOc1ccccc1CN1CCN(C/C=C/c2ccc(OC)cc2)CC1CCO (stereo unspecified)	?	-	-
COc1ccc(-c2cc(C(=O)Nc3nc4c(C)cccc4s3)c3ccccc3n2)cc1OC	-	-	32.7
O=C(N/N=C/c1cnc(N2CCCCC2)s1)c1ccc(Cl)cc1	-	-	-
CCC(C)Sc1c(C(C)C)cnc2c1c(=O)n(C)c(=O)n2C (stereo unspecified)	.	.	-
Cc1ccc(OCC(=O)Nc2ccc(-c3nc4ccc(C)cc4o3)cc2)cc1	.	.	-
N#Cc1cccc(S(=O)(=O)NCCOc2ccccc2F)c1	-	-	-
Fc1ccc(-n2c(-c3cc(C4CC4)[nH]n3)n[nH]c2=S)cc1Cl	-	-	-
O=C(NCCCCNC(=O)c1cccs1)c1cccs1	-	-	-
O=[N+]([O-])c1cnc(Nc2ccccc2)nc1Nc1ccccc1	-83	-	-
Cc1ccc(Cn2ccc(NC(=O)c3cc(-c4ccccc4)on3)n2)cc1	-	-	-
COc1ccc(C2C(Oc3ccccc3C)C(=O)N2Cc2ccc(F)cc2)cc1OC (stereo unspecified)	-69	-	-
CC(=O)c1ccc(N2CCN(c3ccc4cc(S(=O)(=O)N5CCC(C)CC5)ccc4n3)CC2)cc1	-	-	-
O=C(Nc1ccccc1)Nc1nnc(CSCc2ccccc2Cl)s1	-	-	-
CCCNc1ccc(C(=O)OCC)cc1[N+](=O)[O-]	-	-	-
Cc1ccc(C(=O)c2c3ccc(C(F)(F)F)cc3[n+]([O-])n2CCC(N)=O)cc1	-	-	-
CCCN[C@@H]1C(=O)N2C(C(=O)OCCC)=C(C)CS[C@H]12	-	-	-
Cc1ccc(C(=O)c2cc([N+](=O)[O-])ccc2N2CCCCC2)c(C)c1	-56	-	-
CC(C)c1ccc(NC(=O)Nc2nc(C(N)C3CCCCC3)cs2)cc1 (stereo unspecified)	-	.	-
C=CCSc1nc2ccccc2n1S(=O)(=O)c1ccc(Cl)cc1	-	-	-
COc1ccc(-c2cc(C(=O)Nc3c(C)nn(Cc4ccc(C)cc4)c3C)no2)cc1OC	.	.	-
CCC(CC)C(=O)Nc1ccc2nc(SCC(=O)N3CCc4ccccc43)sc2c1	.	.	-
c1cncc(-c2nc(-c3ccco3)cs2)c1	-63.1	-	-
CCN(CC)S(=O)(=O)c1cccc(C(=O)OC2CCOC2=O)c1 (stereo unspecified)	-	-	-
CCOC(=O)c1cnn2c1[nH]c(=O)c1ccccc12	-	-	-
O=C(CCNC(=O)c1ccco1)Nc1ccc(OC(F)(F)F)cc1	-	-	-
SMILES	DRD3 antagonist	Integrin act MD	DRD3 agonist
Cc1cc(C)n(CC(=O)c2ccc(Cl)cc2)n1	-	-	-
NNC(=O)/C(=C\c1ccc(Br)cc1)NC(=O)c1cccs1	-	-	-
COCCCNC(=S)NC1CC2CCCC(C1)N2Cc1cccs1 (stereo unspecified)	-	-	-
Cc1ccc(OCCCCCCN2CCNCC2)c(Br)c1	-	-	-
CCN(c1ccccc1)S(=O)(=O)c1cccc(C(=O)NCC(c2ccc(OC)cc2)N2CCCCC2)c1 (stereo unspecified)	-121.6	-	-
Cc1cc(C)c(Nc2nn3c(=O)c4cc5c(cc4nc3s2)OCO5)c(C)c1	.	.	-
O=C(Nc1cc(S(=O)(=O)N2CCOCC2)ccc1N1CCCCC1)c1ccc(Cl)cc1	-	-	-
CCOC(=O)CSc1nc2c(sc(=S)n2-c2ccc(CC)cc2)c(=O)[nH]1	-	-	-
Cc1cccc(NC(=S)N2CCC(C(=O)c3ccc(F)cc3)CC2)c1C	-	-	-
CC1Oc2ccccc2N(CC(=O)NCc2ccccc2)C1=O (stereo unspecified)	-	-	-
N#Cc1c(N)nc(SCc2ccncc2)c(C#N)c1-c1cccs1	-	-	-
CCn1c(CN2CCC(C)CC2)nc2cc(NC(=O)c3ccc([N+](=O)[O-])cc3)ccc21	.	.	60
COc1cccc2c1OCC(CN1CCN(Cc3ccccc3)C(CCO)C1)=C2 (stereo unspecified)	-94	-	-
C=CS(=O)(=O)N(Cc1ccccc1Br)[C@H](CO)Cc1ccccc1	-	-	-
CCOc1ccc(NC(=O)CNC(=O)c2ccc(OC)c(OC)c2)cc1	-54	-	-
Cc1ccccc1-c1nc(Cc2ccccc2)no1	-53	-	-
CCc1cccc(NC(=O)Cn2c(=O)n(CCC(=O)NCC3CCCO3)c(=O)c3cc(OC)c(OC)cc32)c1 (stereo unspecified)	-	-	-
Cc1cccc(N=C2NC(=O)/C(=C/c3cccnc3)S2)c1C	-61	?	-
Cc1cccc(N2CCN(CC(O)COc3ccc4ccccc4c3)CC2)c1 (stereo unspecified)	?	-	47.2
Cc1cc(C)cc(NC(=O)Cn2c3ncccc3c(=O)n2-c2ccc(C)c(C)c2)c1	.	.	-
CCCCS/C(N)=N/N=C/c1ccccc1O	-50.2	-	-
O=C(CN1CCN(CN2C(=O)NC3(CCCCCC3)C2=O)CC1)Nc1cccc(F)c1	-	-	-
CN(C)CCN1CCN(C2CN(Cc3cn(Cc4cccc(C(F)(F)F)c4)nn3)S(=O)(=O)C2)CC1 (stereo unspecified)	-72.1	.	-
CCCc1cc(=O)[nH]c(SCc2nc3ccccc3s2)n1	-	-	42.9
CCOC(=O)CC1=CSC2=NS(=O)(=O)CCN12	-	-	-
SMILES	DRD3 antagonist	Integrin act MD	DRD3 agonist
Cc1cc(-c2nn(-c3ccccc3F)cc2CN2CCC(C(N)=O)CC2)c(C)s1	?	?	-
CC(=O)OCCCN1c2ccccc2Nc2nnc(-c3ccccc3)cc21	-	-	-
CC1CCN(S(=O)(=O)c2ccc([N+](=O)[O-])cc2)CC1	-	-	-
CCOC(=O)c1ccc(CC(=O)c2ccc(O)cc2O)o1	-	-	32
OCCC1CN(Cc2ccc3nonc3c2)CCN1Cc1ccsc1 (stereo unspecified)	-52	-	-
Cc1ccc(-n2nc3c(c2NC(=O)C2CCCC2)CS(=O)(=O)C3)cc1	-	?	-
Cc1cc(C(=O)CSc2nc(N)cc(=O)[nH]2)c(C)n1CCc1ccc(F)cc1	-	-	-
CC(Oc1ccccc1)C(=O)NC1CCN(Cc2ccccc2)CC1 (stereo unspecified)	-59	-[7.66 µM]	-
CCOC(=O)C1CC(=O)c2cc(OC)c(OC)cc2C1 (stereo unspecified)	-	-	-
CC1=C(C#N)C(NC(=O)c2ccccc2)(C(F)(F)F)C(=O)N1 (stereo unspecified)	.	.	-
CC1CCCN(c2c([N+](=O)[O-])c(=O)oc3ccccc23)C1 (stereo unspecified)	-	-	-
CCOC(=O)C1=NN(C(=O)Nc2ccc(OC)cc2)C2C(=O)N(c3cccc(C(F)(F)F)c3)C(=O)C12 (stereo unspecified)	-	-	-
Cc1ccccc1OCCC(=O)Nc1ccc(S(=O)(=O)N2CCCC2)cc1	-87	-	-
CCOC(=O)c1ccccc1NS(=O)(=O)c1ccc(S(=O)(=O)N2CCCC2)cc1	?	-	-
CCN(CC)CCNCC(O)(c1ccc(Cl)cc1)c1ccc(Cl)cc1	-60	-	-
CCC(C)(C)n1nnnc1CN(Cc1cccs1)Cc1cc2cc(OC)ccc2[nH]c1=O	-	-	-
COc1ccc(NS(=O)(=O)c2cccc(C(=O)NCC(c3ccc(OC)cc3)N3CCCC3)c2)cc1 (stereo unspecified)	?	-	-
